MITF inh: human MITF inhibition, primary screen. O75030. AlphaScreen MITF homodimerization, bead proximity signal. inhibition, % at 2.6 µM. actives 0.91% (n = 650,000); in the data active = inhibition above about 50%
Target sequence (O75030 whole entry, looked up): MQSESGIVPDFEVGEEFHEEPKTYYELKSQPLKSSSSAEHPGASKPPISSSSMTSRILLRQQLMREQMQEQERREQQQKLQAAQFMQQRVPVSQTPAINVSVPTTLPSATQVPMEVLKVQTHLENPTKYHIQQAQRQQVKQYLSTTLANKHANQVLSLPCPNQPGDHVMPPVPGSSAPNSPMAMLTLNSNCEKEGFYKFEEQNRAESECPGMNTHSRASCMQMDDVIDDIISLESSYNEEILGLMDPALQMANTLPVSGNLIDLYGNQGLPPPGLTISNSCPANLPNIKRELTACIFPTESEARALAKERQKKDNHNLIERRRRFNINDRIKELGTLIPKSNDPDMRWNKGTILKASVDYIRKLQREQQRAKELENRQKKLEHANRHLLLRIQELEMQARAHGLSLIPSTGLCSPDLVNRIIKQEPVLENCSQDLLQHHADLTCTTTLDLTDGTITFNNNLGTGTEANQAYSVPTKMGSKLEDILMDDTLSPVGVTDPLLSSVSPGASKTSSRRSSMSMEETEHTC
FBW7 activator: activators of human E3 ligase FBW7. AlphaScreen FBW7–phospho-cyclin E peptide binding, activator screen. normalized activity (activation), % at 26.1 µM. actives 0.13% (n = 650,000); in the data active = normalized activity above about 1.9%;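 note: purified mutant Fbw7 with reduced substrate affinity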
GPR151 ag: activators of human GPR151; Q8TDV0; PathHunter beta-arrestin GPR151 cells, luminescence; activation, % at 11.2 µM; actives 1% (n = 650,000); in the data active = activation above about 4.9%
TEAD-YAP block: TEAD-YAP interaction inhibition | HEK-TIYL cells, TEAD-Gal4/YAP UAS-luciferase luminescence | inhibition, % at 9.12 µM | actives 1.4% (n = 640,000) | AID 1259422; in the data active = inhibition above about 32%
Each line names hits and unclear results; the compound was inactive in the other large screens. Hits are enriched below; roughly 3.4% of the tested compounds scored in any of these assays.

CCN1C(=O)C(=O)N(CC(=O)Nc2ccc(OC(F)(F)F)cc2)C1=O	none
N#Cc1c(CN2CCCCC2)cn2ccccc12	none
CCn1c(-c2ccc(Cl)cc2)csc1=Nc1ccc(NC(C)=O)cc1	TEAD-YAP block 80
CCc1nc2sc(C(N)=O)c(N)c2c2c1CCCC2	TEAD-YAP block 38.2
O=S(=O)(NCc1ccco1)c1cccc2c(S(=O)(=O)NCc3ccco3)cccc12	none
C#CCNC(=O)C1CCCN(c2nc3ccccc3n2CC)C1 (stereo not drawn)	none
CC(Oc1ccccc1)C(=O)Nc1ccccc1Cl (stereo not drawn)	none
CC(=O)Oc1cccc2ccc(/C=C/c3ccc4c(c3)OCO4)nc12	TEAD-YAP block 78.3
O=C(O)c1ccccc1-c1cc(C(=O)O)c2cc(Br)ccc2n1	none
O=c1c2c(-c3ccccc3)csc2nc2c3ccccc3c(NCCO)nn12	none
FC(F)(F)c1ccc(Cn2cnc3c(NCc4ccccc4)nc(-c4ccc(N5CCOCC5)nc4)nc32)cc1	none
COc1ccc(NC(=O)COc2ccc(C(C)C)cc2)c(OC)c1	FBW7 activator 2.1
CC(=O)c1ccc(NC(=O)c2scc3c2CCCC3)cc1	TEAD-YAP block 72.4
O=C(O)CCCC(=O)N1N=C(c2ccc(Cl)cc2)CC1c1ccco1 (stereo not drawn)	none
COc1ccc(CNc2c(-c3ccc(O)cc3O)nc3cnccn23)cc1	TEAD-YAP block 64.6
Cc1onc(-c2ccccc2Cl)c1C(=O)N1CCN(c2ccccn2)CC1	none
CC(=O)Nc1ccc(Nc2nc(N3CCC(N4CCOCC4)CC3)nc3c2ncn3-c2ccsc2)cc1	TEAD-YAP block 46.2
Nc1cccc(-c2nc(NCc3nc4ccccc4[nH]3)c3ncn(-c4ccccc4)c3n2)c1	TEAD-YAP block 35
COc1ccc(NC(=O)C(=O)NCC2CCCN2S(=O)(=O)c2cccs2)cc1 (stereo not drawn)	TEAD-YAP block 45
Cc1ccc(OCC(O)Cn2c(C3CC(=O)N(c4ccccc4F)C3)nc3ccccc32)cc1C (stereo not drawn)	TEAD-YAP block 32
O=C(Nc1cc(Sc2ccc(F)cc2)cc([N+](=O)[O-])c1)c1oc(=O)c2ccccc2c1-c1ccccc1	none
Cc1cc(C)c2c(N)c(C(=O)NC(C)c3ccccc3)sc2n1 (stereo not drawn)	FBW7 activator 2.3
COc1ccc(S(=O)(=O)N2CCCc3ccccc32)cc1	TEAD-YAP block 58
NNS(=O)(=O)c1ccc(N2CCCC2=O)cc1	none
O=C(Cn1c2ccccc2c2cn[nH]c(=O)c21)NCc1ccccn1	none
CC(=O)Nc1cc(-c2ccc(C)cc2)[nH]n1	FBW7 activator 1.9
COc1ccc(OC)c(C2C(C#N)=C(N)OC3=C2C(=O)CC(c2ccccc2)C3)c1 (stereo not drawn)	TEAD-YAP block 47
CCOc1ccc(-c2cc(C(=O)N/N=C/c3ccccc3O)[nH]n2)cc1	TEAD-YAP block 50
O=c1[nH]cnc2c1[nH]c1ccc(Br)cc12	none
Nc1cccc(-c2nc3cc(N)ccc3o2)c1	none
COc1ccc(Br)cc1/C=C1\C(=O)ON=C1C	MITF inh 65
COC(=O)C1Sc2[nH]c(=O)sc2C(c2cccc([N+](=O)[O-])c2)C1C(=O)OC (stereo not drawn)	none
CN1CCN(C(c2ccncc2)c2ccc3cccnc3c2O)CC1 (stereo not drawn)	MITF inh 70
Cc1ccc2cc3c(nc2c1C)OC(C)C(=O)N(Cc1ccco1)C3 (stereo not drawn)	TEAD-YAP block 56
COc1cc(NC(=O)c2nn3c(c2Br)NC(c2cccs2)CC3C(F)(F)F)cc([N+](=O)[O-])c1 (stereo not drawn)	none
Cc1ccoc1C(=O)NCC1Cc2cc(-c3cnccn3)cc(Cl)c2O1 (stereo not drawn)	none
c1ccc2c(c1)CCN(c1nc(NCCN3CCOCC3)c3ncn(-c4ccsc4)c3n1)C2	none
Cc1c(C(=O)Nc2ccccc2F)sc2ncn(CC(=O)Nc3cccc(C(F)(F)F)c3)c(=O)c12	none
Oc1c(C(c2ccc(F)cc2)N2CCCC2)ccc2cccnc12 (stereo not drawn)	TEAD-YAP block 80
c1ccc(Oc2cccc(OCCCN3CCNCC3)c2)cc1	none
C/C=C/C(=O)Oc1ccccc1/C=C1/N=C(c2ccc(Cl)cc2)OC1=O	TEAD-YAP block 36
CCOc1ccc(-c2nc(CSCC(=O)O)c(C)o2)cc1	TEAD-YAP block 98
COc1cc(C(=O)NN=C2CCCC2)cc(OC)c1OC	TEAD-YAP block 62
OCCNc1nc(N2CCOCC2)nc2c1ncn2-c1ccsc1	TEAD-YAP block 69.3
Cc1ccc(-c2nc(N)sc2-c2ccc([N+](=O)[O-])cc2)cc1	TEAD-YAP block 37
O=C(NCc1ccccc1)c1cccc(Nc2ccc(N3CCOCC3)cc2)n1	none
O=C(Nc1cccnc1)c1cc2n(n1)C(C(F)(F)F)CC(c1ccc(Br)cc1)N2 (stereo not drawn)	none
COC(=O)c1ccc(OCCOCCOc2cccc3ccc(C)nc23)cc1	none
O=C(Nc1ccc(Oc2ccccc2)cc1)c1ccc(F)c(S(=O)(=O)NCc2ccc(F)cc2)c1	TEAD-YAP block 42
COc1ccc(CN2CCN(C(=O)c3cccnc3)CC2)c(OC)c1OC	none
N#CCCN(C(=O)CCl)c1ccccc1	TEAD-YAP block 65
CCOC(=O)C1=CN(C(C)C)C=C(C(=O)OCC)C1c1ccccc1Br	FBW7 activator 2.0
COc1cccc(CC2=NOC(C(=O)NCc3cnc4ccccc4c3)C2)c1 (stereo not drawn)	TEAD-YAP block 35
Cc1csc2n1c(C(=O)c1ccccc1)c(C)[n+]2-c1ccccc1	none
COc1ccc(C2/C(=C(\O)c3ccccc3)C(=O)C(=O)N2c2nc3ccccc3s2)c(OC)c1 (stereo not drawn)	none
O=C(CN1CCN(c2ccc([N+](=O)[O-])cc2)CC1)Nc1ccccc1[N+](=O)[O-]	none
O=Cc1ccc(-c2nccnc2NS(=O)(=O)c2ccccc2)cc1	none
c1cnc2ccc(Nc3nc(NCc4nc5ccccc5[nH]4)c4ncn(-c5ccsc5)c4n3)cc2c1	FBW7 activator 42.3, TEAD-YAP block 49.0
COc1ccccc1/C=C/C(=O)c1c(C)cc(C)[nH]c1=O	TEAD-YAP block 36.7
Cc1ccc(C)c(NC(=O)COc2ccc(C=O)cc2)c1	none
COc1ccc(-c2nc(NC(=O)c3ccc(Cl)cc3Cl)sc2-c2ccc([N+](=O)[O-])cc2)cc1	none
c1ccc2nc(-c3nc4ccccc4o3)ccc2c1	TEAD-YAP block 77
Cc1c(N2C(=O)CS/C2=N\N=C2/C(=O)Nc3ccccc32)c(=O)n(-c2ccccc2)n1C	none
CCOc1cc(C2C(C(=O)OC(C)C)=C(C)NC3=C2C(=O)CCC3)ccc1O (stereo not drawn)	none
O=C1NC(=O)N(Cc2ccco2)C(=O)/C1=C\c1ccc2c(c1)OCO2	MITF inh 72.4
COc1ccc(-c2cnc3c(Nc4cc(OC)c(OC)c(OC)c4)nccn23)cc1	none
